Source: PubChem
B2AR arrestin = qHTS assay of beta-arrestin-biased ligands of beta2-adrenergic receptor; hit rate 0.02% among 330,000; Potency, µM (highest dose often 46.1 µM), inactives show at the top dose activation, usual class: activators; Beta-2 adrenergic receptor (Homo sapiens), P07550; beta-arrestin recruitment to beta2AR, cell-based reporter; AID 492947, 2010;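 also: potency is read from the fitted curve at half-maximal effect; 0% = DMSO controls and full agonism = EC100 isoproterenol or metaproterenol; nearly all actives have a fitted effect of over 65% in size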
D3 ag = qHTS of D3 Dopamine Receptor Agonist: qHTS; D(3) dopamine receptor (Homo sapiens), P35462; hit rate 0.58% among 410,000; D3R DiscoveRx beta-arrestin cells, luminescence, 90 min; max activation, %; in the data active = max activation above about 30%; also: 0% is about no effect
Target sequence (P35462 whole entry, looked up): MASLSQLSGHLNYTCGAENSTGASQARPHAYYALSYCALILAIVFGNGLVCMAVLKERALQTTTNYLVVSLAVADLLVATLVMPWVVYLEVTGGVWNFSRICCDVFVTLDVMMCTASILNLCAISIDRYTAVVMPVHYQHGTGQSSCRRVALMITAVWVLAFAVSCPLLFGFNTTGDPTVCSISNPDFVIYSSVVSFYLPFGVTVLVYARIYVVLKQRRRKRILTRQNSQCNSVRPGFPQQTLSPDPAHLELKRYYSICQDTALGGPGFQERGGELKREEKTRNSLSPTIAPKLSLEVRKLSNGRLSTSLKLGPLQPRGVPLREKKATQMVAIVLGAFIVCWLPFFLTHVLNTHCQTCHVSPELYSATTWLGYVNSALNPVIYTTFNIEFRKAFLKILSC
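Agonist-mode cell screen: cells plated at 1500/well and incubated overnight at 37 °C, then exposed to library compounds for 90 min at 37 °C. Detection reagent was added for 30–60 min at room temperature, and luminescence was read.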
IDH1 R132H inh = qHTS for Inhibitors of mutant isocitrate dehydrogenase 1 (IDH1): qHTS | Potency, µM (top dose mostly 76.6 µM), inactives show at the highest dose activity change, negative = inhibition, usual class: inhibitors | Isocitrate dehydrogenase [NADP] cytoplasmic (Homo sapiens), O75874 | IDH1-R132H enzyme, NADPH consumption, diaphorase/resazurin fluorescence | hit rate 0.093% among 390,000 | AID 602179, 2012; also: potency is read from the fitted curve at half-maximal effect; % is scaled to controls: 0 for no effect and ±100 for the full control effect; nearly all actives have a fitted effect of over 65% in size
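IDH1-R132H (0.5 ug/mL dispensed) in pH 7.5 Tris buffer was preincubated 30 min with compound, then given a substrate mix of 0.016 mM NADPH and 2 mM alpha-KG for 80 min at room temperature; remaining NADPH was read by diaphorase/resazurin fluorescence.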
a7 integrin act = qHTS for Activators of Integrin-Mediated Alleviation for Muscular Dystrophy. alpha7betagal myoblasts, beta-gal FDG fluorescence, 48 h. Potency, µM (titrated, usually from 38.3 µM), for inactives: at the top dose activation, most hits filed as activators. hit rate 0.064% among 350,000. AID 624291, 2012;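 also: potency is read from the fitted curve at half-maximal effect; 100% = response of the positive control SU9516; nearly all actives have a fitted effect of over 60% in size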
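Alpha7betagal+/- myoblasts (passage 13) were plated 16-24 hr, then exposed to compounds (1:260 dilution of DMSO stock) for 48 hours at 37C. After MPER lysis, β-galactosidase reporter activity was read as FDG fluorescence (ex 480/em 540) after 30 minutes.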
D3 antag = qHTS of D3 Dopamine Receptor Antagonist: qHTS. D3R cells, DiscoveRx beta-arrestin luminescence, antagonist mode; active compounds read low. max response, negative = inhibition, %. hit rate 2.5% among 360,000; in the data active = max response below about -50%; inconclusive = no clear call, values can overlap the other calls; also: % is scaled to controls: 0 for no effect and ±100 for the full control effect
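Cells expressing the human receptor were seeded at 1500 cells/well, incubated overnight at 37 degrees C in 5% CO2, then exposed to library compounds with dopamine controls for 90 minutes at 37 degrees C before luminescent detection.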
* hit, by the source's call; ? = inconclusive; nt = not tested or not shown; ! = not confirmed by another sample. Hits are enriched below; roughly 2.9% of the tested compounds scored in any of these assays. Unless noted, calls follow the shape of the dose curve; as a rule, active = well fitted curve in the direction sought with a large enough effect; inconclusive = small, poorly fitted or top-dose-only effect, or another doubt; inactive = no such curve, though single readings can be large; an effect the other way counts as inactive or inconclusive.

SMILES	B2AR arrestin	D3 ag	IDH1 R132H inh	a7 integrin act	D3 antag
C=CC[N@@+]12CC[C@@]34c5ccccc5N5/C=C6/[C@H]7C[C@H]8[C@@]9(CC[N@@+]8(CC=C)C/C7=C/CO)c7ccccc7N(/C=C(/[C@@H](C[C@@H]31)/C(=C\CO)C2)[C@H]54)[C@@H]69	nt	-3	nt	nt	nt
Cc1ccc(C)c(S(=O)(=O)Nc2ccc(C(=O)N3CCOCC3)cc2)c1	nt	-2	-7%	8%	-51*
COc1ccc(CN2CCC(C)(Oc3ccc(C(C)=O)cc3)C2)c2ccccc12 (configuration not stated)	nt	-2	nt	nt	-21
CCOc1ccccc1C(=O)NCC(c1ccc(N(C)C)cc1)N1CCc2ccccc21 (configuration not stated)	nt	6	-4%	nt	nt
Cc1cccc(CS(=O)(=O)c2ncc(Cl)c(C(=O)Nc3nnc(C(C)C)s3)n2)c1	-1%	-20	5%	-5%	-62*
Cc1ccsc1C(=O)C1CCCN(Cc2cc(F)ccc2-n2cccn2)C1 (configuration not stated)	0%	-18	5%	-5%	-62*
CNC(=S)NC1CC2CCCC(C1)N2Cc1ccc(C)cc1 (configuration not stated)	-1%	-9	0%	-59%	-116*
COc1ccc(C2CC(=O)c3cnc(NC(=O)c4cc(OC)cc(OC)c4)nc3C2)cc1 (configuration not stated)	0%	4	1%	-10%	0
CN(CC(=O)N1CCCc2c1c(=O)oc1ccc(O)cc21)Cc1ccccc1	0%	-11	4%	3%	-68*
CC(=O)Nc1ccc(N2CCCC(C)C2)c([N+](=O)[O-])c1 (configuration not stated)	0%	-12	9%	-9%	-55*
COc1ccc(-c2cc(C(F)(F)F)nc(N3CCN(C)CC3)n2)cc1	-1%	1	7%	-53%	-66*
CCOC(=O)/C=C/C(=O)Nc1ccccc1-c1ccccc1NC(=O)/C=C/C(=O)OCC	-1%	-5	2%	-49%	-62*
O=C(O)CN1C(=O)C=CC1=O	nt	-1	-3%	-11%	-19
CCCCCn1c(=O)[nH]c2cc(C(=O)Nc3ccc(OC)c(OC)c3)ccc2c1=O	nt	3	-9%	nt	nt
N#C/C(=C/c1ccc(N2CCCCC2)o1)c1cccc(F)c1	4%	-55	10%	-65%	-69*
COc1ccc(CCCN2CCC(CN3C(=S)NC[C@@H]3Cc3ccccc3)CC2)cc1OC	nt	-57	-5%	-7%	-55*
CCCCn1nnnc1C(c1ccccc1)N1CCN(CCN2CCOCC2)CC1 (configuration not stated)	nt	-12	nt	nt	0
COc1ccc(OC)c(NC(=O)NCCN2CCN(c3ccccc3)CC2)c1	0%	5	7%	?	-67*
COC(=O)c1cc(OC)c(OC)cc1NC(=O)c1c(-c2ccccc2Cl)noc1C	0%	44*	1%	-12%	39
CC(C)(C)OC(=O)NCc1ccc(NC(=O)c2nc[nH]c2C(=O)N[C@@H](Cc2ccccc2)C(=O)OCc2ccccc2)cc1	0%	31*	9%	-35%	32
Cc1cccc(/C=C2/Sc3ccc(C(=O)NCCN4CCCC4)cc3NC2=O)c1	-1%	-11	-6%	-55%	-7
CC(C)C[C@@H](COc1ccccc1)N1CCN(CCc2ccccc2)CCC1=O	1%	-45	-5%	-36%	?
N[C@H](C(=O)O)[C@@H]1CC(Cl)=NO1	nt	6	nt	nt	nt
CCCCNc1c(-c2ccc(SC3CCCCC3)cc2)nc2cnccn12	0%	40*	-5%	-35%	106
CCC1CCc2nc3sc(C(=O)Nc4ccc(C)cc4)c(N)c3cc2C1 (configuration not stated)	nt	-1	nt	nt	nt
COc1cc(C2C(C(=O)c3ccc(C)o3)=C(O)C(=O)N2c2cc(C)on2)cc(Br)c1O (configuration not stated)	0%	0	0%	-17%	-57*
Clc1ccc(C(c2ccccc2)N2CCN(c3ccccn3)CC2)cc1 (configuration not stated)	0%	-6	8%	-23%	13
O=C(C1CCN(c2ncnc3c2nc2n3CCCCC2)CC1)N1CCN(c2ccccc2)CC1	nt	12	4%	nt	nt
CSCC[C@H](NC(=O)Nc1cccc(Br)c1)C(=O)O	0%	12	8%	-17%	-7
CCOc1ccc(C(=O)Nc2ccccc2OCc2cc(=O)n3ccccc3n2)cc1	nt	-12	-13%	nt	nt
